Sampled rows, rich in hits. Any-hit rate of the full collection: about 19%.
IL1B secr inh – blocks inflammasome-driven IL-1 beta release; THP-1 LPS/ATP IL-1B secretion, AlphaLISA, 16 h; hits give low values; activity change, % at 57.5 µM; 360,000 tested, 4.7% active; AID 743279; in the data active = activity change below about -50%; inconclusive = mostly about -30% to -49%; also: % is scaled to controls: 0 for no effect and ±100 for the full control effect
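Secreted IL-1B measured by AlphaLISA bead assay after 16 h compound exposure of THP-1 cells; compounds (final up to 57.5 uM) added 1 h before LPS (250 ng/mL) and ATP (1.25 mM) stimulation; lower signal means less secretion.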
DT40 TDP1 no CPT – qHTS for Inhibitors of human tyrosyl-DNA phosphodiesterase 1 (TDP1): qHTS in cells in absence of CPT; DT40 Tdp1-/- hTDP1 cells, no CPT, ATP luminescence, 48 h; Potency, µM (highest dose often 46.2 µM), for the others: at the highest dose activity change, negative = growth inhibition, hits mostly inhibitors; 420,000 tested, 15% active; AID 686978, 2013; also: potency is read from the fitted curve at half-maximal effect; % is scaled to controls: 0 for no effect and ±100 for the full control effect; nearly all actives have a fitted effect of over 55% in size
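A cellular qHTS used chicken DT40 cells lacking endogenous Tdp1 but carrying stably transfected human TDP1. Compounds were applied without camptothecin, and cell growth kinetics were judged by ATP-dependent luminescence after ≥48 hr.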
SW480 rereplic – induces DNA re-replication in SW480 colon adenocarcinoma cells; AID 624297; 340,000 tested, 1.8% active; Potency, µM (top dose mostly 46.1 µM), for the others: top-dose re-replication activation, actives largely listed as activators; SW480 DNA re-replication, Hoechst DNA content imaging, 48 h; also: potency is read from the fitted curve at half-maximal effect; % of control where 0% means no effect; nearly all actives have a fitted effect of over 55% in size
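First, 250 cells per well were seeded. Next, compound or vehicle (23 nL) was pinned in, plates sat 48 hr at 37 C. Finally Hoechst was added for 40 min before fluorescence scanning.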
BCR signal inh – blocks chronic active B-cell receptor signaling; 340,000 tested, 0.05% active; ABC-DLBCL IkBa-CBG/CBR reporter, luminescence ratio, 4 h; AID 493014; Potency, µM (series often up to 46.1 µM), inactives show top-dose activity change, negative = inhibition, usual class: inhibitors; active = well fitted inhibition curve with a large enough effect in the signal ratio, with a control signal flat, not every such curve was filed as active; inconclusive = small, poorly fitted or top-dose-only effect, or effect the other way, or a change in a side signal; the % refers to the signal ratio;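 also: potency is read from the fitted curve at half-maximal effect; plate controls were basal doxycycline-induced cells for no effect and cells given 10 µM MG132 for full effect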
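Cell line TMD8 (human ABC DLBCL), stably expressing tet-inducible CBG68-IkBa fusion and CBR; IMDM/0.5% FBS; cpd up to 46 uM; dox induction, 4 h, 37C/5% CO2; dual luminescence; green/red ratio; MG132 control.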
MCF10A rerep – induces DNA re-replication in MCF 10a normal breast cells; MCF 10A DNA re-replication, Hoechst nuclear intensity, 48 h; Potency, µM (doses to about 46.1 µM), for the others: at the top dose activity, positive = re-replication, actives largely listed as activators; 350,000 tested, 2.9% active; AID 624296; also: potency is read from the fitted curve at half-maximal effect; % of control where 0% means no effect; nearly all actives have a fitted effect of over 50% in size
TDP1 cell CPT – DT40-hTDP1 cell growth loss with CPT | chicken DT40 Tdp1-/-;hTDP1 cells + 20 nM CPT, ATP luminescence, 48 h | Potency, µM (series often up to 46.2 µM), inactives show at the top dose activity change, negative = growth inhibition, usual class: inhibitors | 420,000 tested, 12% active | AID 686979; also: potency is read from the fitted curve at half-maximal effect; % is scaled to controls: 0 for no effect and ±100 for the full control effect; nearly all actives have a fitted effect of over 55% in size
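Chicken DT40 Tdp1-/- cells stably complemented with human TDP1 were seeded at 400 cells/well in medium containing 20 nM camptothecin, exposed to pin-transferred compounds, and grown at 37 °C for at least 48 hr. Viability was read as ATP luminescence.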
Numbers without * were called inactive; ? = inconclusive; nt = no result given; [ ] = dose if it differs, or a comment. Unless noted, calls follow the shape of the dose curve; as a rule, active = well fitted curve in the direction sought with a large enough effect; inconclusive = small, poorly fitted or top-dose-only effect, or another doubt; inactive = no such curve, though single readings can be large; an effect the other way counts as inactive or inconclusive.

SMILES	IL1B secr inh	DT40 TDP1 no CPT	SW480 rereplic	BCR signal inh	MCF10A rerep	TDP1 cell CPT
CCc1cc(C(=O)Nc2cc(S(=O)(=O)N3CCCCC3)ccc2N2CCN(C)CC2)sc1C	-70*	4.1µM*	nt	nt	nt	4.6µM*
C=CCOC(=O)C1=C(C)NC(SCC(=O)Nc2nccs2)=C(C#N)C1c1ccc(Cl)cc1 (stereo unspecified)	-6	32µM*	1.6µM*	?	1µM*	22µM*
O=C(OCc1cn([C@@H]2CN(C(=O)C3CCCCC3)[C@@H](c3ccc(Cl)cc3)C[C@H]2O)nn1)c1ccccc1	4	?	nt	nt	nt	-26%
CN(C)c1ccc(/C=C/C(=O)c2ccccc2O)cc1	3	-23%	0%	?	6%	?
Cc1ccc(-n2cc(CN(C)Cc3ncc[nH]3)c(-c3cccc(C)c3)n2)cc1	-81*	23µM*	-6%	?	?	?
COCCNC(=S)N1CCc2cc(OC)c(OC)cc2C1COc1ccc(F)cc1 (stereo unspecified)	-3	?	15%	?	1%	?
COc1ccc(C(=O)NCC(=O)OCC(=O)Nc2cc([N+](=O)[O-])ccc2F)cc1	-6	2%	-13%	-26%	0%	1%
CSc1ncc(C(=O)N2CCN(c3cc(C)ccc3C)CC2)c(C)n1	nt	?	nt	nt	nt	21µM*
COc1ccc(CN(Cc2ccco2)C(=O)COc2ccccc2Cl)cc1	nt	23µM*	nt	nt	nt	?
C=CC(C)(O)CC/C=C(\C)CCC=C(C)C (stereo unspecified)	nt	-12%	5%	nt	13%	5%
O=C1NC[C@@H](CCCCN2C[C@H](Cc3ccc(O)cc3)N(CC3CCCCC3)C(=O)C2=O)N(CC2CCCCC2)C1=O	7	-17%	nt	nt	nt	-8%
COc1ccc(-c2cc(C(=O)N3CCCCCC3)c3ccccc3n2)cc1	-6	?	?	-2%	13%	?
CN(C)c1ccc(CCc2ccnc3ccccc23)cc1	nt	14µM*	nt	nt	nt	13µM*
O=C1NC[C@H](Cc2ccccc2)N(C[C@H]2CCCN2C[C@H](Cc2ccccc2)N2C[C@H](Cc3ccccc3)N(CC3CCCCC3)C(=O)C2=O)C1=O	-78*	?	?	nt	?	21µM*
CC(NC(=O)Nc1ccc(Cl)cc1)c1ccccc1 (stereo unspecified)	-4	26µM*	-4%	?	3%	?
Cc1ccc2nc3c(cc2c1)CN(Cc1ccco1)C(=NCC1CCCO1)S3 (stereo unspecified)	-15	?	?	3%	16%	?
CCOC(=O)c1c(C)n(CC(O)c2ccccc2)c2ccc(O)cc12 (stereo unspecified)	20	18µM*	-8%	3%	?	?
CCN(CC)S(=O)(=O)c1ccc2c(c1)c(=O)c(C(=O)NCc1ccco1)cn2C	-8	?	-2%	-1%	-2%	?
COc1ccccc1C(=O)Nc1ccnn1C1CCN(CC2CC=CCC2)CC1 (stereo unspecified)	-3	4%	-8%	0%	11%	-8%
COc1ccccc1CN(C)CC(=O)Nc1cccc(S(=O)(=O)N2CCCCC2)c1	-15	23µM*	1%	1%	?	16µM*
O=C(Nc1ccc(S(=O)(=O)Nc2ncccn2)cc1)C1COc2ccccc2O1 (stereo unspecified)	-8	-9%	-8%	-3%	12%	1%
O=C(Nc1ccc(F)cc1F)N1CCCN(c2ccc(C(F)(F)F)cn2)CC1	?	?	-2%	-4%	7%	?
COc1ccc(Oc2ccccc2C=O)cc1	30	5.8µM*	?	?	?	12µM*
CC1=NN(c2ccc([N+](=O)[O-])cc2)C(=O)C1[N+](=O)[O-] (stereo unspecified)	nt	-26%[9.04 µM]	nt	nt	nt	-28%[9.04 µM]
Cc1ccc(C)c(N2CCN(C(=O)c3ccc4nsnc4c3)CC2)c1	?	13µM*	21µM*	-3%	?	12µM*
SMILES	IL1B secr inh	DT40 TDP1 no CPT	SW480 rereplic	BCR signal inh	MCF10A rerep	TDP1 cell CPT
Cc1ccc(-c2nc3ccccc3[nH]2)s1	-9	16µM*	-1%	?	0%	9.2µM*
O=C(CN1C(=O)NC2(CCCCCC2)C1=O)Nc1ccc2c(c1)CCC2	9	12µM*	7%	-9%	6%	?
O=C(CN1CCN(S(=O)(=O)c2ccccc2)CC1)Nc1ccc(Cl)c([N+](=O)[O-])c1	-18	23µM*	0%	14%	0%	21µM*
CCC(C)N(C(=O)COC(=O)c1ccc(N)c([N+](=O)[O-])c1)C1CCS(=O)(=O)C1 (stereo unspecified)	9	-15%	nt	nt	nt	-24%
O=C(CSc1ncnc2c1cnn2-c1ccccc1)NC1CCS(=O)(=O)C1 (stereo unspecified)	-11	8.2µM*	-10%	?	-3%	-28%
COc1cccc(OCC(O)CN2CCC(CN3C(=O)c4cccc5cccc(c45)C3=O)CC2)c1 (stereo unspecified)	-97*	7.3µM*	?	-8%	?	8.2µM*
COC(=O)c1c(NC2=NS(=O)(=O)c3ccccc32)sc2c1CCC(C(C)(C)C)C2 (stereo unspecified)	20	15µM*	-4%	nt	?	18µM*
Cc1ccc(C2C(=O)N(C3CCCC3)CC(=O)N2C2CCCCC2)cc1 (stereo unspecified)	-12	?	3%	?	7%	-25%
COc1cc(OC)c(OC)cc1CNC(=O)CCN1C(=O)c2cccc([N+](=O)[O-])c2C1=O	11	-5%	-19%	?	-28%	2%
O=C(CS(=O)(=O)Cc1ccccc1)N1CCN(Cc2ccc3c(c2)OCO3)CC1	-18	?	1%	-1%	2%	?
CCN1CCN(c2cc(C)c3cc(NC(=S)N4CCOCC4)ccc3n2)CC1	-11	-3%	16µM*	?	?	4%
O=C(NCc1ccco1)c1cc(S(=O)(=O)N2CCOCC2)c(Cl)cc1Cl	3	-20%	-6%	0%	6%	-18%
COc1ccc(S(=O)(=O)NCC2CCCO2)cc1NC(=O)c1ccc(Cl)cc1 (stereo unspecified)	-18	-29%	-1%	1%	0%	-18%
CC1=C(C(=O)NCc2cccc(Cl)c2)C2(CCCCCC2)OC1=O	nt	1.8µM*	nt	nt	nt	?
COCCn1c(=O)c(-c2cccs2)nc2cnc(Oc3ccccc3)nc21	nt	-30%	nt	nt	nt	?
OC(c1ccc(F)c(F)c1)c1ncc(-c2ccc(Cl)cc2)[nH]1 (stereo unspecified)	22	?	nt	nt	nt	?
O=C(CSc1ccc(-c2ccc(F)cc2)nn1)NCCc1ccccc1	13	-6%	3%	4%	0%	-4%
Cc1c(CCOC(=O)c2cc([N+](=O)[O-])cc([N+](=O)[O-])c2)sc[n+]1CC(=O)c1ccc(Br)cc1	-97*	?	19%	9%	4%	?
O=C(NCCc1ccc(F)cc1)c1ccc2c(=O)n3c(nc2c1)CCC3	6	-36%	103%	12%	-1%	?
CCn1c(SCC(=O)Nc2ccc(F)cc2)nnc1-c1cnccn1	-15	15%	4%	-10%	3%	-24%
Cc1ccc(NC(=O)C2CCN(S(=O)(=O)c3ccccc3)CC2)cc1	-13	-30%	0%	0%	0%	-14%
COc1ccc([C@@H]2C[C@H]3CN(Cc4ccccc4OC)C(=O)[C@]34CCCN24)cc1C	15	18µM*	19%	?	-1%	?

Assay outcomes (PubChem)
